The values below come from paper PMC3218832.

Holding throughout (assay): protein binding microarray; high values mean tight binding
What all share (details): dsDNA, one strand shown

For test [1], the target named is RELARELA (p65 homodimer) (Homo sapiens, UniProt Q04206 1-307).
Test [2] concerns the target p50p50 homodimer (Homo sapiens, UniProt P19838 7-356).
Test [3] has as its target T1, p52p52 homodimer (Homo sapiens, UniProt Q00653 4-332).
T1 sequence: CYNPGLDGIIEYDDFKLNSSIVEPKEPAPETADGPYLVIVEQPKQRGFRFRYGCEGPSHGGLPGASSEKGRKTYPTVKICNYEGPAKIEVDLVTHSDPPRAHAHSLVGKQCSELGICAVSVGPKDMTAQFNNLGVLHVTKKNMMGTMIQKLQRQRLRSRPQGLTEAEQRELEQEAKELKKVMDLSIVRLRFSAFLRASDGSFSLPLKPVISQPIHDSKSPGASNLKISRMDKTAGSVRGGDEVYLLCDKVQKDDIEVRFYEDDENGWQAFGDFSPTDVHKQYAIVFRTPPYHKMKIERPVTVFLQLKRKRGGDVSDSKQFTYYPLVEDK

The target in test [4] is RELA (p65) subunit of heterodimer;p50 subunit (Homo sapiens;Homo sapiens, UniProt Q04206;P19838 1-307;7-356).
RELA (p65) subunit of heterodimer;p50 subunit, sequence (Q04206 1-307, chain 1 of 2): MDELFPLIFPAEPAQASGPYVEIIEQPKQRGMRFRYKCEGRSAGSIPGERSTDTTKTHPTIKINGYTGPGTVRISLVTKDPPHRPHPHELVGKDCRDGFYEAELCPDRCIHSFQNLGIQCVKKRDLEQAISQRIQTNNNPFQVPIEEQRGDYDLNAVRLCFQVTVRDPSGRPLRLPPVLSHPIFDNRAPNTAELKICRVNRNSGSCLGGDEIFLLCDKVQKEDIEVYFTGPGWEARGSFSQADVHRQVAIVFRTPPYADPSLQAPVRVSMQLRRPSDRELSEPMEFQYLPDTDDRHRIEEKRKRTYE
RELA (p65) subunit of heterodimer;p50 subunit, sequence (P19838 7-356, chain 2 of 2): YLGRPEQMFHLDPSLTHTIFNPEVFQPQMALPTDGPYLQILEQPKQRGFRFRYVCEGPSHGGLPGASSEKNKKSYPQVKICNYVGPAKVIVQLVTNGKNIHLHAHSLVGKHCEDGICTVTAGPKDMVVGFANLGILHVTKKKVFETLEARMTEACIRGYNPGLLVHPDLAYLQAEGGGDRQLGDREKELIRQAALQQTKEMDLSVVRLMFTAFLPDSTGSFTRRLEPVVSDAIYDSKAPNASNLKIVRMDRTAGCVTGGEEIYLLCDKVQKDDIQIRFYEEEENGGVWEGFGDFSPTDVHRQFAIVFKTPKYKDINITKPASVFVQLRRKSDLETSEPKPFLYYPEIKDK
Test [5] deals with RELA (p65) subunit of heterodimer;p52 subunit (Homo sapiens;Homo sapiens, UniProt Q04206;Q00653 1-307;4-332).
Test [6] concerns the target RELB subunit;p50 subunit (Homo sapiens;Homo sapiens, UniProt Q01201;P19838 120-401;7-356).
Test [7] deals with T2, RELB subunit;p52 subunit (Homo sapiens;Homo sapiens, UniProt Q01201;Q00653 120-401;4-332).
T2 sequence 1: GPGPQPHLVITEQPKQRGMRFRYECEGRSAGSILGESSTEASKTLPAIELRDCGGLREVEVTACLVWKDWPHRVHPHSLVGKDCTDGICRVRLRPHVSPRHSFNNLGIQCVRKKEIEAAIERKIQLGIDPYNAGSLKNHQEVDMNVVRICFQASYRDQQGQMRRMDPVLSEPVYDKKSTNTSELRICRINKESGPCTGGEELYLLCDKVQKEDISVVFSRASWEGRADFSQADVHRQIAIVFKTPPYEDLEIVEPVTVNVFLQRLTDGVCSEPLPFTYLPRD
T2 sequence 2: T1 sequence

The target in test [8] is C-Rel subunit;p50 subunit (Homo sapiens;Homo sapiens, UniProt Q04864;P19838 1-285;7-356).
Test [9] concerns the target T3, C-Rel subunit;p52 subunit (Homo sapiens;Homo sapiens, UniProt Q04864;Q00653 1-285;4-332).
T3 sequence 1: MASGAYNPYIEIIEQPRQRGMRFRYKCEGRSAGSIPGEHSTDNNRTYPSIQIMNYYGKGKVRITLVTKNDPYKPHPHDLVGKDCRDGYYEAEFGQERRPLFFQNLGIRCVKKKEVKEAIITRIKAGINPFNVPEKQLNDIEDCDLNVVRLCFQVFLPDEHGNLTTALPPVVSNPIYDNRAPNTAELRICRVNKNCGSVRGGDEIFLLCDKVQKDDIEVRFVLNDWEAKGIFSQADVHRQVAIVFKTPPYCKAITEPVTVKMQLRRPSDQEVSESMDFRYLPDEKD
T3 sequence 2: T1 sequence

p50p50 homodimer, sequence (P19838 7-356): as the sequence (P19838 7-356, chain 2 of 2) above
RELARELA (p65 homodimer), sequence (Q04206 1-307): as the sequence (Q04206 1-307, chain 1 of 2) above

Regarding CGAAAGTTCCT, the binding signal in test [1] was 0.451 z-score; in test [2], -0.747 z-score; in [3], -0.53 z-score; in [4], -0.689 z-score; in test [5] it was -0.651 z-score; in test [6], -0.963 z-score. The binding signal is -0.709 z-score in test [7], -0.537 z-score in [8] and -0.406 z-score in [9].

In the case of CGATATATCCC, the binding signal in test [1] is 0.113 z-score; in test [2], -0.443 z-score; in test [3], -0.0767 z-score; in [4] it was -0.33 z-score; in test [5], -0.28 z-score; in [6], -0.357 z-score. Moreover, the binding signal is -0.154 z-score in test [7], -0.427 z-score in test [8] and -0.465 z-score in [9].

Regarding AGAATTGTCCC, the binding signal in test [1] worked out at 0.95 z-score; in test [2] it was 0.906 z-score; in test [3] it was 0.873 z-score; in test [4] it was 0.803 z-score; in test [5], 0.85 z-score; in test [6], 0.82 z-score. Further, the binding signal was determined as 0.675 z-score in test [7], 0.87 z-score in test [8] and 0.604 z-score in test [9].

For GAGAATGTCCT, the binding signal in test [1] is 0.673 z-score; in [2], -1.23 z-score; in [3], -0.437 z-score; in test [4] it was -0.682 z-score; in test [5], -0.739 z-score; in test [6] it was -1.01 z-score. The binding signal in [7] is -0.926 z-score; in [8] it was -0.737 z-score; in test [9], -0.678 z-score.

Take CAGAGCTCCCC: the binding signal in [1] is -0.432 z-score; in test [2], -0.0564 z-score; in test [3] it was -0.163 z-score; in [4], 0.0392 z-score; in test [5], -0.211 z-score; in test [6], 0.161 z-score. For the same sequence, the binding signal in [7] is -0.0377 z-score; in test [8], 0.0629 z-score; in test [9], -0.215 z-score.

Consider AGGTTCATCCC, for which the binding signal in test [1] was -0.622 z-score; in test [2], -0.302 z-score; in test [3], -0.0688 z-score; in [4], -0.431 z-score; in test [5], -0.313 z-score; in test [6], -0.476 z-score. Also, the figures for the binding signal in test [7], in test [8] and in [9] were -0.362 z-score, -0.498 z-score and -0.243 z-score, respectively.

As to AGAGGCGTCCC, the binding signal in test [1] is -0.0545 z-score; in test [2], -0.0189 z-score; in test [3], 0.07 z-score; in test [4] it was -0.193 z-score; in test [5], -0.01 z-score; in [6], 0.139 z-score. The binding signal was 0.267 z-score in test [7], -0.234 z-score in [8] and -0.17 z-score in test [9].

Consider AGATTCGCCCC, for which the binding signal in test [1] stood at 0.366 z-score; in test [2] it was 0.156 z-score; in test [3], 0.127 z-score; in test [4], 0.288 z-score; in test [5] it was 0.219 z-score; in test [6], 0.292 z-score. For the same sequence, the binding signal was 0.48 z-score in [7], 0.611 z-score in [8] and -0.0556 z-score in [9].

As for CAAGTATTCCT, the binding signal in [1] was -0.0829 z-score; in [2], -1.19 z-score; in [3], -0.607 z-score; in test [4], -0.839 z-score; in [5], -0.737 z-score; in [6], -0.975 z-score. Moreover, the values for the binding signal in test [7], in [8] and in test [9] were -0.645 z-score, -0.507 z-score and -0.822 z-score, respectively.

In the case of GGGGTCTCCCT, the binding signal was found to be 0.447 z-score in test [1]; 0.727 z-score in test [2]; 1.4 z-score in [3]; 1.01 z-score in [4]; 1.15 z-score in [5]; 0.85 z-score in [6]. For the same sequence, the binding signal was 1.05 z-score in test [7], 0.709 z-score in test [8] and 1.16 z-score in test [9].

As to AAGGTACTCCC, the binding signal is -0.19 z-score in [1]; 0.76 z-score in test [2]; 0.735 z-score in test [3]; 0.376 z-score in [4]; 0.386 z-score in test [5]; 0.54 z-score in test [6]. Moreover, the binding signal in test [7] came to 0.302 z-score; in [8] it was 0.206 z-score; in test [9] it was 0.449 z-score.

As for CGAGTAACCCC, the binding signal in test [1] was -0.498 z-score; in test [2], -0.0762 z-score; in [3], -0.149 z-score; in test [4] it was -0.232 z-score; in [5], -0.211 z-score; in test [6] it was -0.188 z-score. Moreover, the binding signal in test [7] was 0.213 z-score; in test [8], -0.0464 z-score; in test [9] it was -0.115 z-score.

For the sequence AAGAACCCCCT, the binding signal in test [1] is -0.175 z-score; in test [2] it was 1.5 z-score; in test [3] it was 1.86 z-score; in [4], 2.09 z-score; in test [5], 1.57 z-score; in test [6] it was 2.18 z-score. In addition, the values for the binding signal in test [7], in [8] and in test [9] were 2.07 z-score, 1.44 z-score and 1.48 z-score, respectively.

Take GGGGACACCCC: the binding signal in test [1] was determined as 0.873 z-score; in test [2] it was 0.656 z-score; in [3], 2.83 z-score; in test [4] it was 1.56 z-score; in [5], 2.26 z-score; in test [6] it was 1.68 z-score. Further, the binding signal is 2.1 z-score in [7], 1.26 z-score in test [8] and 2.35 z-score in [9].

Regarding GAGAAAGTCCC, the binding signal is 1.97 z-score in [1]; 1.14 z-score in test [2]; 1.91 z-score in test [3]; 1.51 z-score in test [4]; 1.47 z-score in test [5]; 1.81 z-score in test [6]. Moreover, the values for the binding signal in test [7], in test [8] and in [9] were 1.7 z-score, 1.39 z-score and 1.69 z-score, respectively.

Take AAAAGTCTCCC: the binding signal in test [1] was 0.0565 z-score; in [2] it was 0.0889 z-score; in test [3] it was -0.045 z-score; in [4], 0.215 z-score; in [5], 0.0155 z-score; in test [6] it was 0.205 z-score. In addition, the results for the binding signal in test [7], in test [8] and in test [9] were 0.142 z-score, 0.0274 z-score and -0.177 z-score, respectively.

CAGAACTTCCC: the binding signal in test [1] came to 1.94 z-score; in [2], 0.457 z-score; in [3], 0.196 z-score; in test [4], 0.921 z-score; in test [5], 0.329 z-score; in test [6] it was 0.182 z-score. Moreover, the binding signal in [7] is 0.0935 z-score; in test [8], 0.664 z-score; in test [9], 0.413 z-score.

Consider CAGATGTTCCT, for which the binding signal is -0.208 z-score in [1]; -2.01 z-score in test [2]; -0.586 z-score in test [3]; -0.746 z-score in test [4]; -0.87 z-score in [5]; -1.02 z-score in test [6]. The binding signal in test [7] is -0.843 z-score; in test [8], -1.15 z-score; in [9], -0.842 z-score.

Take GAGTGCTTCCC: the binding signal in [1] was 0.545 z-score; in test [2] it was -0.398 z-score; in test [3], -0.0563 z-score; in [4] it was -0.232 z-score; in test [5], -0.157 z-score; in [6], -0.589 z-score. Further, the values for the binding signal in test [7], in test [8] and in test [9] were -0.383 z-score, -0.23 z-score and 0.0743 z-score, respectively.

As to AAGTTTCCCCT, the binding signal worked out at 1.76 z-score in test [1]; 1.73 z-score in test [2]; 2.41 z-score in test [3]; 2.47 z-score in test [4]; 2.06 z-score in [5]; 2.72 z-score in test [6]. Moreover, the binding signal in [7] was determined as 2.65 z-score; in [8], 2.01 z-score; in test [9], 1.96 z-score.

As for GAGAATTCCCT, the binding signal in [1] is 1.81 z-score; in test [2], 1.39 z-score; in [3], 2.1 z-score; in test [4], 1.68 z-score; in test [5], 1.6 z-score; in test [6], 1.65 z-score. For the same sequence, the results for the binding signal in test [7], in [8] and in test [9] were 1.74 z-score, 1.43 z-score and 1.33 z-score, respectively.
